PubChem BioAssay (NCI)
Compounds without any hit were thinned out: in the full panel of roughly 83,000, 20% have a hit.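 Results are percent growth after 48 hours of single-concentration exposure. 100 means growth as in untreated cells, lower positive values show inhibition; negative values down to -100 show cell death.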 Active and inactive are the calls of the source.

Each compound was assayed on SK-MEL-5 melanoma (assay: NCI-60 one-dose screen, 48 h (100 = growth as untreated, 0 = no growth, -100 = all killed)). Conditions: 10 µM.
Description: Growth inhibition of the SK-MEL-5 human tumor cell line is measured as a screen for anti-cancer activity. Cells are grown in 96 well plates and exposed to the test compound for 48 hours. Compounds are tested at a single concentration, which is 10^-5 M for most compounds. The reported endpoint is percent growth (GI% or GIPRCNT), where numbers from 0 - 100% represent growth inhibition, and numbers from -100% - 0 represent cell death. For example, a value of 40 represents 60% growth inhibition. A value of 0 means no net growth occurred over the course of the experiment. A value of -40 indicates 40% of cells at the beginning of the experiment died by the end of the experiment. A value of -100 means all cells are dead at the end of the experiment.
NCI-60 Human Tumor Cell Lines Screen was performed using the standard one-dose NCI protocol, which is described in more detail at https://dtp.cancer.gov/discovery_development/nci-60/default.htm.
Compounds with GIPRCNT values below 10 were considered active. Activity score was based on GIPRCNT using the following formula: […]
Score is 0 for GIPRCNT values of 100 or above, 50 for GIPRCNT values of 0, and 100 for GIPRCNT values of -100.

Structure (SMILES)	growth
OCc1cccc2ccccc12	118% (inactive)
NC(=O)N/N=C\c1ccco1	107% (inactive)
O=S(=O)(O)CC(O)CN1CCN(CCO)CC1 (stereo not given)	107% (inactive)
C#CC(C)(O)c1ccc(Cl)cc1 (stereo not given)	101% (inactive)
CC(=O)c1ccc2c(ccc3ccccc32)c1	96.8% (inactive)
O=C(/C(=N/O)c1ccccc1)c1ccccc1	97.4% (inactive)
O=C(O)/C=C/c1ccc2c(c1)CCC2	105% (inactive)
CC1(c2ccccc2)NC(=O)NC1=O (stereo not given)	108% (inactive)
COC(=O)CCCCC1=CCC2C(=O)C=C(O)C2C1 (stereo not given)	102% (inactive)
O=C(NCO)c1ccccc1	111% (inactive)
CC(=O)OCC1OC(OC2=C(CC=C(C)C)C(=O)c3ccccc3C2=O)C(OC(C)=O)C(OC(C)=O)C1OC(C)=O (stereo not given)	4.66% (active)
Nc1nc2c(c(-c3nc(N)nc4c3CCc3ccccc3-4)n1)CCc1ccccc1-2	99.3% (inactive)
CC1(C)OC(=O)C(c2ccsc2)C(=O)O1	101% (inactive)
C=CCCCCCCCCCOC(C)=O	101% (inactive)
C[N+](C)=c1ccc2nc3c(cc(Nc4ccccc4)c4ccccc43)oc-2c1	46.3% (inactive)
O=C1N(C[P+](c2ccccc2)(c2ccccc2)c2ccccc2)CCCN1C[P+](c1ccccc1)(c1ccccc1)c1ccccc1	106% (inactive)
CCc1nc(N)nc(N)c1-c1ccc(Cl)cc1	24.3% (inactive)
CCCC(=O)c1cc(C)ccc1OC	104% (inactive)
O=S(=O)(O)c1ccc(Cl)c(Cl)c1	107% (inactive)
NC(=S)N/N=C/c1ccc(N)cc1	99.8% (inactive)

Structure (SMILES)	growth
CC(C)=NNC(N)=S	90.2% (inactive)
O=C(NC1CCCCC1)OCc1c(COC(=O)NC2CCCCC2)c(-c2ccc(Cl)c(Cl)c2)n2c1CCC2	41.6% (inactive)
O=c1[nH][nH]c(=O)c2cc([N+](=O)[O-])ccc12	101% (inactive)
CN(C)c1ccc(CNC(C(=O)c2ccccc2)c2ccccc2)cc1 (stereo not given)	56.2% (inactive)
CS(=O)CC1=NC(=N)N=C1CS(C)=O (stereo not given)	99.3% (inactive)
N#Cc1ccc(OC(=O)Nc2ccc(Cl)c(Cl)c2)cc1	81.5% (inactive)
CCCCCC(C)(CC(=O)O)CC(=O)O	101% (inactive)
NC(=O)NC(=O)c1ccc(Cl)cc1	107% (inactive)
O=[N+]([O-])c1ccc(CO)cc1	101% (inactive)
O=C(O)c1ccnc(Br)c1	93.5% (inactive)
COc1cc(C(=O)NC(=S)Nc2ccc3ccccc3c2)cc(OC)c1OC	55.5% (inactive)
CCc1ccc(/C(C#N)=C/C=C/c2ccccc2)cc1	9.25% (active)
Nc1ccccc1SC(CC(=O)c1ccccc1)c1c(Cl)cccc1Cl (stereo not given)	81.4% (inactive)
O=C(O)C(c1ccccc1)C(O)c1ccccc1 (stereo not given)	94% (inactive)
NCCC(=O)c1ccc(Cl)cc1	99.5% (inactive)
CCOC(=O)c1[nH]c(C)c(C(=O)O)c1C	108% (inactive)
CN(C)C(C)(C)CC(C)(C)C	105% (inactive)
Cc1ccccc1C1N=C2Oc3ccccc3C=C2C(=O)N1 (stereo not given)	30.7% (inactive)
Cc1cc(C(O)(c2ccc(Nc3ccccc3)cc2)c2ccc(Nc3ccc(S(=O)(=O)O)cc3)cc2)ccc1N (stereo not given)	-90.4% (active)
CC1=CC(C)(C)NC(=S)N1c1ccc(S(=O)(=O)O)c2cccc(S(=O)(=O)O)c12	101% (inactive)
